According to PubChem BioAssay:
Calls of active or inactive are those of the source. No rule for the calls is given here.

biological target: Pantothenate synthetase (Mycobacterium tuberculosis (strain ATCC 25618 / H37Rv)) (UniProt P9WIL5); experiment: Recombinant Mtb pantothenate synthetase (PanC) inhibitors, coupled enzyme, confirmatory (AID 375); conditions: coupled enzyme assay; at 10 µM, hits give high values;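 also: 0% = full reaction with vehicle and 100% = no enzyme background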
Sequence (P9WIL5 whole entry, looked up): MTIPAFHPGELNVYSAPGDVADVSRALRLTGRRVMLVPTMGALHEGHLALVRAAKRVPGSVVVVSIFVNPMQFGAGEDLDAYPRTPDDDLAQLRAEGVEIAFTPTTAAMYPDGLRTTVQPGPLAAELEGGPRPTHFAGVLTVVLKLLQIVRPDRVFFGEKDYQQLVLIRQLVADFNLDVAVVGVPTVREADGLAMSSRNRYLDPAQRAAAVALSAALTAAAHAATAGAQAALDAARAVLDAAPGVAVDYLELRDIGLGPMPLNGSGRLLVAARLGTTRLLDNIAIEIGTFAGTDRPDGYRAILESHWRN

**Q.** For `COc1cc2c(C)nc(C)c(C#N)c2cc1OC`, which inhibition is on record?
**A.** The inhibition was 0% (inactive).

**Q.** For `COC(=O)c1cc2ccsc2n1CC(=O)N(C)c1ccccc1`, which inhibition is on record?
**A.** Its inhibition is 10% (inactive).

**Q.** For `COc1cc(C)nc(OCCNC(=O)COc2ccc(Cl)cc2C)n1`, which inhibition is on record?
**A.** Its inhibition is 5% (inactive).

**Q.** Which inhibition does the source give for `Cc1cccc(NS(=O)(=O)c2cc(C(=O)OCC(=O)Nc3cc(C)on3)ccc2C)c1` here?
**A.** The inhibition was 0% (inactive).

**Q.** With `COCCn1c(C)cc(C(=O)COC(=O)CCN2C(=O)c3ccccc3C2=O)c1C` as the molecule, how does the inhibition read?
**A.** The inhibition was 0% (inactive).

**Q.** `COc1ccc(C(=O)Nn2c(SCC(=O)NCC3CCCO3)nc3ccccc3c2=O)cc1` (centres undefined) was tested. Which inhibition did it give?
**A.** The inhibition was 2% (inactive).

**Q.** For `O=c1c2ccccc2nnn1CSc1nc2cc(Cl)ccc2c(=O)n1Cc1ccco1`, which inhibition is on record?
**A.** The inhibition was 7% (inactive).

**Q.** Which inhibition does the source give for `Cc1ccc(/C=c2\sc3nc(-c4ccccc4Br)nn3c2=O)o1` here?
**A.** Its inhibition is 0% (inactive).

**Q.** Which inhibition does the source give for `COc1ccc2cnn(-c3ccccc3)c(=O)c2c1OC` here?
**A.** Its inhibition is 6% (inactive).

**Q.** For `CCN(CC)CCCN(Cc1cc2cc(OC)ccc2[nH]c1=O)C(=O)Nc1ccccc1`, which inhibition is on record?
**A.** Its inhibition is 9% (inactive).

**Q.** With `CCOc1ccc(-c2nc(C#N)c(NCc3ccc4c(c3)OCO4)o2)cc1` as the molecule, how does the inhibition read?
**A.** Its inhibition is 3% (inactive).

**Q.** With `Cc1ccc(-c2nn3c(=O)c(C)nnc3s2)cc1` as the molecule, how does the inhibition read?
**A.** Its inhibition is 0% (inactive).

**Q.** For `COc1ccc2nc3oc(C(=O)N4CCCCC4)cc3cc2c1`, which inhibition is on record?
**A.** The inhibition was 12% (inactive).

**Q.** How did the inhibition turn out when `COc1cccc(C(c2nnnn2CCc2ccccc2)N2CCN(c3ccccc3)CC2)c1OC` (centres undefined) was run?
**A.** Its inhibition is 0% (inactive).

**Q.** Which inhibition does the source give for `CCOc1ccc(N2C(N)=NC(N)=NC2(C)C)cc1` here?
**A.** Its inhibition is 0% (inactive).

**Q.** How did the inhibition turn out when `CN(C(=O)C(Cl)Cl)c1ccc(OC(=O)c2ccco2)cc1` was run?
**A.** Its inhibition is 7% (inactive).

**Q.** How did the inhibition turn out when `O=C(O)C1CC(=O)N(c2ccc(Br)cc2)C1` (centres undefined) was run?
**A.** Its inhibition is 0% (inactive).

**Q.** For `CCOc1cc(C(=O)N(C)c2ccccc2)cc(OCC)c1OCC`, which inhibition is on record?
**A.** The inhibition was 1% (inactive).

**Q.** For `O=C(NCc1ccco1)c1cc2cc3ccc(Cl)cc3nc2o1`, which inhibition is on record?
**A.** The inhibition was 4% (inactive).

**Q.** For `COc1cc(C(=O)OCc2cc3ccccc3[nH]c2=O)cc(OC)c1OC`, which inhibition is on record?
**A.** Its inhibition is 4% (inactive).

**Q.** How did the inhibition turn out when `O=C(O)CSC1CC(=O)N(c2ccc(Cl)c(Cl)c2)C1=O` (centres undefined) was run?
**A.** Its inhibition is 0% (inactive).

**Q.** With `CSc1nnc2n(CCc3ccccc3)c(=O)c3c4c(sc3n12)CCCC4` as the molecule, how does the inhibition read?
**A.** The inhibition was 2% (inactive).

**Q.** How did the inhibition turn out when `CN(C)C(=O)N1CCCC(C(=O)NCc2ccccc2)C1` (centres undefined) was run?
**A.** Its inhibition is 0% (inactive).

**Q.** With `COC(=O)C1=C(C)NC(=O)C1(Nc1ccc(Cl)cn1)C(F)(F)F` (centres undefined) as the molecule, how does the inhibition read?
**A.** The inhibition was 0% (inactive).

**Q.** Which inhibition does the source give for `Cc1ccc(CCNC(=O)Cn2cccc2)cc1` here?
**A.** The inhibition was 0% (inactive).

**Q.** With `COc1cc(C(O)c2nc3ccccc3n2C)cc(OC)c1OC` (centres undefined) as the molecule, how does the inhibition read?
**A.** Its inhibition is 0% (inactive).

**Q.** How did the inhibition turn out when `Cc1cc(NS(=O)(=O)c2ccc(N)cc2)no1` was run?
**A.** The inhibition was 1% (inactive).

**Q.** `CCN(C(=O)c1cccs1)c1nnc(-c2ccncc2)s1` was tested. Which inhibition did it give?
**A.** Its inhibition is 0% (inactive).

**Q.** With `CC1CCCC(C)N1C(=O)COC(=O)c1ccc[nH]c1=O` (centres undefined) as the molecule, how does the inhibition read?
**A.** Its inhibition is 0% (inactive).

**Q.** For `CCOC(=O)N1CCC(c2cc(=O)n3[nH]c(C)c(-c4ccc(F)cc4)c3n2)CC1`, which inhibition is on record?
**A.** The inhibition was 0% (inactive).

**Q.** For `Cc1cc(C)c2c(CC(=O)NCc3ccco3)coc2c1`, which inhibition is on record?
**A.** Its inhibition is 0% (inactive).

**Q.** How did the inhibition turn out when `O=C(OCC(=O)N1CCc2ccccc21)C1=COCCO1` was run?
**A.** Its inhibition is 0% (inactive).

**Q.** Which inhibition does the source give for `COc1cc(NC(=O)c2ccc(COCC(F)(F)F)o2)cc(OC)c1OC` here?
**A.** The inhibition was 7% (inactive).

**Q.** How did the inhibition turn out when `Clc1cccc(-c2nn3c(Cn4cnc5ccccc54)nnc3s2)c1` was run?
**A.** The inhibition was 0% (inactive).

**Q.** For `COc1cc(-c2nnc(SCc3c(F)cccc3Cl)o2)cc(OC)c1OC`, which inhibition is on record?
**A.** The inhibition was 0% (inactive).

**Q.** Which inhibition does the source give for `COc1ccc(N(CC(=O)Nc2ccc(F)c(Cl)c2)S(=O)(=O)c2c(C)noc2C)cc1` here?
**A.** The inhibition was 11% (inactive).

**Q.** Which inhibition does the source give for `CCCCCc1nnc(NC(=O)Cc2cccs2)s1` here?
**A.** Its inhibition is 0% (inactive).

**Q.** How did the inhibition turn out when `Cc1cc(=O)n(CCO)c(O)c1C#N` was run?
**A.** The inhibition was 0% (inactive).

**Q.** `O=C(c1ccc2nc(N3CCCCC3)sc2c1)N1CCN(c2ccccn2)CC1` was tested. Which inhibition did it give?
**A.** The inhibition was 0% (inactive).
